# The panel holds about 83,000 compounds, 20% with a hit somewhere; the sample as a whole holds those more often.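 Single-concentration screen, 48 h exposure, 96-well plates. Endpoint: percent growth. Below 10 = active.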 Activity calls are given as the source filed them.
# Test system: HL-60(TB) leukemia
# Assay: NCI-60 one-dose screen, 48 h (100 = growth as untreated, 0 = no growth, -100 = all killed)
# Conditions: 10 µM unless noted
row,SMILES,growth
1,COc1ccc(Nc2ncnc3c2sc2nc(C)cc(C)c23)cc1,97.9% (inactive)
2,Cc1[nH]c2ccc(F)cc2c1CCNC(=O)C1CCN(C(=O)c2ccc(-c3ccccc3)cc2)CC1,55.3% (inactive)
3,COc1cc(NCC(C)(O)CN(CC(C)C)CC(C)C)c2nc(C)ccc2c1 (stereo not given),71.4% (inactive)
4,CC1(C)NC(=S)NC1=O,89.9% (inactive)
5,CCN(Cc1cccc(S(=O)(=O)[O-])c1)c1ccc(C(=C2C=CC(=[N+](CC)Cc3cccc(S(=O)(=O)O)c3)C=C2)c2ccccc2S(=O)(=O)O)cc1,104% (inactive)
6,C#CCNC(=O)[C@]1(C)CC[C@]2(C)CC[C@@H]3C(=CC[C@H]4[C@@]3(C)CC[C@H]3C(C)(C)C(=O)CC[C@]43C)[C@@H]2C1,56.2% (inactive)
7,O=c1oc2c([nH]c3ccc4ccccc4c32)c2ccccc12,129% (inactive)
8,O=C(CN1CCN(c2ccc(Cl)cc2)CC1)N1CCN(c2nnc(-c3ccccc3)c(-c3ccccc3)n2)CC1,-50.1% (active)
9,COc1cc(/C=C/C(=O)c2c(C)[n+]([O-])c3ccccc3[n+]2[O-])ccc1O,102% (inactive)
10,CC(C)[N+]1(C)C2CC[C@@H]1CC(OC(=O)C(CO)c1ccccc1)C2 (stereo not given in full),107% (inactive)
11,COc1ccccc1CNCCCN1C(=O)c2ccc3c4c(ccc(c24)C1=O)C(=O)N(CCCNCCCN)C3=O,-42.3% (active)
12,COc1ccc(/C=C/C(=O)c2ccc(NC(=O)CN3CCN(c4cc5c(cc4F)c(=O)c(C(=O)O)cn5C4CC4)CC3)cc2)cc1,123% (inactive)
13,CNc1ccc2c(c1)c1ccccc1n2C,93.7% (inactive)
14,COc1ccc(-n2c(N)c(-c3nc4ccccc4[nH]3)cc(C#N)c2=O)cc1,99% (inactive)
15,CC(C)CC1C(=O)N2CCC[C@H]2C2(O)O[C@](NC(=O)C3C=C4c5cccc6[nH]c(Br)c(c56)C[C@H]4N(C)C3)(C(C)C)C(=O)N12 (stereo not given in full),1.92% (active)
16,COc1ccc(-c2cnc(-c3ccncc3-c3cccc(OC)c3)o2)cc1,0.0287% (active)
17,COc1ccc(-c2nc3ccccc3n3cccc23)cc1,104% (inactive)
18,COc1ccc(CNc2ccc3nc(CCC4CCCCC4)[nH]c3c2)cc1,54.8% (inactive)
19,Cc1ccc2nc(Cl)c(Cn3nnnc3SCc3ccccc3)cc2c1,97.4% (inactive)
20,COC(=O)C1(NC(=O)CNC(=O)OCc2ccccc2)CCCC1,90.4% (inactive)
21,CCOC(=O)c1c(C)nc2c(c1N)C(=O)C(=O)N2Cc1ccc(OC)cc1,46.6% (inactive)
22,O=C(Nc1cc(Cl)cc(Cl)c1)Oc1c(Cl)c(Cl)c(Cl)c(Cl)c1Cl,60.9% (inactive)
23,COc1ccc2c(c1)C(=O)/C(=C/c1ccc(OCC(=O)c3ccc(Cl)cc3)cc1)O2,70.2% (inactive)
24,COc1cccc(CCN2C(=O)CCC3=C2CCC3=O)c1,99.9% (inactive)
25,FC(F)(F)c1[nH]ncc1-c1nc2ccc3[nH]ncc3c2c2c1CCCC2,-32.3% (active)
